Bioassay records from PubChem.
Shiga toxin inh: blocks Shiga toxin action in Vero cells; actives 9.2% (n = 290,000); inhibition, % at 38.7 µM; Vero cells, Shiga toxin protein synthesis inhibition reporter; in the data active = inhibition mostly above about 28%, no sharp cut-off; inactive = mostly below about 43%
Pf growth 96h: inhibits malaria parasite growth, 96 h. P. falciparum luciferase reporter growth, 96 h. Potency, µM (top dose mostly 28.7 µM), hits mostly inhibitors. actives 6.9% (n = 320,000). AID 504834
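Two parasite generations (96 h, 37 C, 5% CO2) of compound exposure in infected erythrocytes (0.05% parasitemia, 2% hematocrit). Luciferase-reporter P. falciparum; decreased luminescence indicates inhibited growth, aimed at apicoplast-acting delayed death.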
CHX counter: counter-screen hit for Shiga toxin inhibitors, cycloheximide; actives 12% (n = 300,000); max response, %; AID 2314; cell reporter, cycloheximide protein synthesis inhibition counterscreen; in the data active = max response mostly above about 13%, no sharp cut-off; inactive = mostly below about 14%; also: read at 38.3 µM for the half of the compounds with a filed dose
Pf growth 48h: inhibits P. falciparum growth in the first generation, 48 h. actives 5.9% (n = 310,000). AID 504832. Potency, µM (top dose mostly 28.7 µM), usual class: inhibitors. P. falciparum luciferase growth in erythrocytes, 48 h
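Erythrocytes infected with P. falciparum carrying an integrated firefly luciferase reporter (2% hematocrit, 0.1% parasitemia final) were exposed to compounds in RPMI 1640 with 0.5% Albumax at 37 C, 5% CO2. Growth inhibition was scored as reduced luminescence.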
NS1 function inh: blocks influenza NS1 protein function. Potency, µM (series often up to 46.1 µM). actives 0.4% (n = 270,000). AID 2326; calls by dose curve; also: actives are rising curves; nearly all actives have a fitted effect of over 50% in size
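S. cerevisiae expressing influenza A NS1, grown in glucose, washed, then diluted 1:100 into pH 6.0 -URA galactose medium with 23 nl compound. Growth recovery read as OD600; NS1-free strain serves as control.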
Each line names hits and unclear results; the compound was inactive in the other large screens. The list is not random: actives were taken first. Their share in the collection is about 21%. Unless noted, calls follow the shape of the dose curve; as a rule, active = well fitted inhibition curve with a large enough effect; inconclusive = small, poorly fitted or top-dose-only effect, or another doubt; inactive = no such curve, though single readings can be large or run the other way.

CC1=NN(C(=O)c2c(Br)cnn2C)C(O)(C(F)(F)F)C1 (stereo unspecified)	Pf growth 96h inconclusive, Pf growth 48h inconclusive
COc1ccc(N=C2SC(C(=O)Nc3ccc(C(=O)O)cc3)CC(=O)N2Cc2cccs2)cc1 (stereo unspecified)	Pf growth 96h 7.4µM, Pf growth 48h inconclusive
Cc1ccc(C(=O)C(C)N(C(=O)c2ccc(Cl)cc2Cl)N2C(=O)CCCC2=O)cc1 (stereo unspecified)	Pf growth 96h 12µM
N#CCOC(=O)[C@H](Cc1c[nH]c2ccccc12)NS(=O)(=O)c1ccc(Cl)cc1	none (no result: Pf growth 48h)
OCCC1CN(Cc2cccn2-c2nccs2)CCN1Cc1ccc(F)c(F)c1 (stereo unspecified)	Pf growth 96h 13.1µM, Pf growth 48h inconclusive
Nc1nc(-c2ccc(C(=O)O)cc2)cs1	Pf growth 96h inconclusive (no result: NS1 function inh)
COc1ccc(CN2CCN(C(=O)Cn3ncn4cccc4c3=O)CC2)c(OC)c1OC	Pf growth 96h inconclusive
COCCOC(=O)c1sc2nc[nH]c(=O)c2c1C	none (no result: NS1 function inh)
CCN(CC)S(=O)(=O)c1cccc(NC(=O)c2cccc(S(=O)(=O)N3CCCC3)c2)c1	Pf growth 96h 12µM, Pf growth 48h 9.3µM (no result: Shiga toxin inh, CHX counter, NS1 function inh)
CC(OC(=O)Cn1cnc2c1c(=O)n(C)c(=O)n2C)C(=O)NC1CCCCC1C (stereo unspecified)	none (no result: Shiga toxin inh, CHX counter, NS1 function inh)
Cc1ccc(OCCn2c(=O)sc3ccccc32)cc1	Shiga toxin inh 61, Pf growth 96h inconclusive, CHX counter 45
Clc1ccc(Nc2nc(-c3cccnc3)cs2)cc1	Shiga toxin inh 119, CHX counter 41 (no result: Pf growth 48h)
C/C(=N\Nc1nccnc1Cl)c1ccc(O)c(C)c1	CHX counter 28.1 (no result: Shiga toxin inh)
O=C(CCCN1C(=O)/C(=C/c2ccc(F)cc2)SC1=S)NC1CCS(=O)(=O)C1 (stereo unspecified)	Pf growth 96h 10.4µM, Pf growth 48h 9.28µM
Cc1ccc(NC(=O)c2ccc([N+](=O)[O-])cc2)cc1S(=O)(=O)N(C)C	Shiga toxin inh 68, CHX counter 40 (no result: NS1 function inh)
Cc1c(Cl)c([N+](=O)[O-])nn1CC(=O)NCc1ccco1	Pf growth 96h 1.5µM
CN(C)C(=O)CCSc1nnc(-c2ccncc2)o1	none (no result: NS1 function inh)
CC(Oc1ccc(Cl)cc1)C(=O)Nc1ccc(S(=O)(=O)N2CCOCC2)cc1 (stereo unspecified)	Pf growth 48h 13.1µM
CCC(C)Nc1nc(N)c([N+](=O)[O-])c(Nc2ccccc2OC)n1 (stereo unspecified)	Pf growth 96h 10µM, Pf growth 48h 12µM
COc1cc(N=c2ssnc2Cl)c(OC)cc1Cl	Pf growth 96h inconclusive
O=C(O)c1ccc(N2CCCCC2)cc1	Pf growth 96h inconclusive
CCOC(=O)Cn1nc(-c2ccc(Cl)cc2)ccc1=O	Pf growth 96h 9.3µM
CS(=O)(=O)NCCn1ccc2ccccc21	none (no result: NS1 function inh)
C=CCNC(=O)c1c(Br)cnn1-c1ccc(C)cc1	Shiga toxin inh 58.7, CHX counter 45.0
CC(NS(=O)(=O)c1ccccc1)C1COc2ccccc2O1 (stereo unspecified)	CHX counter 31 (no result: Pf growth 48h)
C[C@@H]1C[C@H]2[C@@H]3CCC4=CC(=O)C=C[C@]4(C)[C@@]3(F)[C@@H](O)C[C@]2(C)[C@H]1C(=O)CO	Pf growth 96h 9.3µM, Pf growth 48h inconclusive
Cc1ccccc1NS(=O)(=O)c1cc2c(cc1C)N(C)CCO2	none
Cn1c(=O)c2c(nc(CN3CCN(Cc4ccccc4)CC3)n2Cc2cccc(Cl)c2)n(C)c1=O	Pf growth 96h 1.2µM, Pf growth 48h 2.1µM
CCCCOC(=O)Nc1nnc(/C=C/c2ccc(OC)cc2)s1	none
COc1cccc(CC(NC(C)=O)C(=O)NC2CCN(c3c(Cc4ccccc4)c(C)nc4ncnn34)CC2)c1OC (stereo unspecified)	Pf growth 96h inconclusive, Pf growth 48h 5.9µM
O=S(=O)(Nc1cccc(-n2cnnn2)c1)c1cc(Br)ccc1Br	none
O=C(NCC1CCCO1)c1cc(S(=O)(=O)N2CCCCC2)ccc1Cl (stereo unspecified)	none (no result: Shiga toxin inh, CHX counter, NS1 function inh)
COc1ccc(S(=O)(=O)N(CCc2ccccc2)CC(=O)O)cc1C	none (no result: Pf growth 48h)
O=C(Nc1ccccc1N1CCOCC1)c1cc(-c2ccncc2)nc2ccccc12	Pf growth 96h 8.28µM, Pf growth 48h inconclusive (no result: NS1 function inh)
O=C(O)C1CCC(N2C(=O)C3C4CCC(C4)C3C2=O)CC1 (stereo unspecified)	Pf growth 96h inconclusive
NC(N)=Nc1nc(CCN2C(=O)c3ccccc3C2=O)cs1	none
CC(=O)Nc1sc(-c2ccccc2)nc1-c1ccccc1	Pf growth 96h 4.7µM (no result: NS1 function inh)
Cn1nnnc1SCC(=O)Nc1ccc2c(c1)OCCO2	Shiga toxin inh 80.9, CHX counter 32.8
O=C(Nc1nccs1)c1ccc(-c2ccc(F)c(Cl)c2)o1	Shiga toxin inh 102.1, CHX counter 45.3, Pf growth 48h inconclusive
COc1cccc(C(=O)NC23CC4CC(CC(C4)C2)C3)c1	CHX counter 14.7
Cc1ccc(NC(=O)c2ccc3c(c2)CCN3S(C)(=O)=O)c(C)c1	Pf growth 48h inconclusive
FC(F)(F)c1cccc(N2CCN(C(=S)NC3CCCC3)CC2)c1	Pf growth 96h 13.1µM, Pf growth 48h inconclusive
Cn1nnc(NC(=O)c2cccc(OCc3ccccc3)c2)n1	Pf growth 48h inconclusive
Cc1ccc(C)c(NC(=O)COC(=O)c2cc3ccccc3oc2=O)c1	none (no result: Shiga toxin inh, CHX counter, NS1 function inh)
CC(=O)Oc1ccc(C(=O)[C@H]2[C@H]3C(=O)N(c4cccc5ccccc45)C(=O)[C@H]3[C@@H]3C=CC=NN32)cc1	NS1 function inh inconclusive
O=C(CNC(=O)c1ccco1)N/N=C/c1ccc(O)c([N+](=O)[O-])c1	none
CCC(C)(C)C1CCc2[nH]nc(C(=O)N/N=C(\C)c3ccco3)c2C1 (stereo unspecified)	Shiga toxin inh 107, CHX counter 61
C=CCNC(=O)Nc1ccc(F)c(Cl)c1	none
O=C1C2C3C=CC(CC3)C2C(=O)N1/N=C/c1ccccc1O (stereo unspecified)	CHX counter 20
Cc1[nH]c2nc3ccccc3n2c(=O)c1CCC(C)C	Pf growth 96h inconclusive (no result: Shiga toxin inh)
CCn1cc(C(=O)N2CCCCC2)c(=O)c2cc(S(=O)(=O)N3CCC(C)CC3)ccc21	CHX counter 23, Pf growth 48h inconclusive
COc1cc(NS(=O)(=O)c2cn(C)cn2)cc(OC)c1	Pf growth 96h inconclusive
CCCCn1c(-c2ccco2)nc2ccccc2c1=O	none
Cc1ccc(SCC(=O)NCc2ccco2)cc1	Pf growth 96h inconclusive, CHX counter 17, Pf growth 48h inconclusive
O=c1ccc2cc(S(=O)(=O)N3CCN(c4ccc(Cl)cc4)CC3)ccc2o1	none
O=C(CN1N=C(c2ccc(Cl)cc2)CCC1=O)NCc1cccnc1	Pf growth 96h inconclusive
N#Cc1ccc(C(c2nnnn2C2CCCC2)N2CCC(Cc3ccccc3)CC2)cc1 (stereo unspecified)	Pf growth 48h 4.65µM
